Compound activity deposited in PubChem by National Center for Advancing Translational Sciences (NCATS).
Sfp inh: inhibitors of Bacillus subtilis Sfp phosphopantetheinyl transferase; actives 3.5% (n = 310,000); Q9F4F7; Biochemical Sfp PPTase activity, qHTS; Potency, µM, for the others: largest response in the series, negative = inhibition, actives largely listed as inhibitors;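 also: the enzyme is Sfp with the accession as filed and its product quenches rhodamine fluorescence; 0% = enzyme reaction without inhibitor and -100% = no enzyme wells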
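Fluorescence-quenching assay with 15 nM Sfp, 5 uM rhodamine-CoA and 12.5 uM BHQ-2-labelled ybbR peptide in pH 7.6 Hepes/MgCl2 buffer. Enzyme was pre-incubated with compound for 15 min at room temperature. Rate was taken from the 30-min fluorescence change (525/598 nm).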
G9a inh: blocks human histone lysine methyltransferase G9a; Q96KQ7; Potency, µM (top dose mostly 102 µM), for the others: at the top dose activity, negative = inhibition, most hits filed as inhibitors; AID 504332; G9a H3K9 monomethylation, AlphaScreen, 2 h; actives 8.8% (n = 350,000); also: % is scaled to controls: 0 for no effect and ±100 for the full control effect; nearly all actives have a fitted effect of over 75% in size
Target sequence (Q96KQ7 913-1193 limits assumed): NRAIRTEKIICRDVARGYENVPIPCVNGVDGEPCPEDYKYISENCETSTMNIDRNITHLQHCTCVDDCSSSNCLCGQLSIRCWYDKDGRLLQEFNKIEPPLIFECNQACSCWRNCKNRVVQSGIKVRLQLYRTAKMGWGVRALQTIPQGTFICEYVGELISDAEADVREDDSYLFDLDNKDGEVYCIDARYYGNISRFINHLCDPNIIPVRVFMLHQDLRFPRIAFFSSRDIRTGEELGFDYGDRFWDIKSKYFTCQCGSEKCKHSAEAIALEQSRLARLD
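Readings reflect AlphaScreen signal from monomethyl-H3K9 antibody detection. HMT at 20 nM; substrate b-H3K9 500 nM; cofactor SAM 20 uM; 2 h RT reaction; compounds tested as titrations in qHTS with 15 min preincubation.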
HP1b binding inh: inhibitors of HP1-beta chromodomain binding to methylated histone tails. P83916. Potency, µM (series often up to 114 µM), inactives show at the top dose activity change, negative = inhibition, usual class: inhibitors. actives 0.56% (n = 390,000). AlphaScreen HP1-beta / biotin-H3K9me3 peptide binding; also: nearly all actives have a fitted effect of over 70% in size
Target sequence (P83916 whole entry, looked up): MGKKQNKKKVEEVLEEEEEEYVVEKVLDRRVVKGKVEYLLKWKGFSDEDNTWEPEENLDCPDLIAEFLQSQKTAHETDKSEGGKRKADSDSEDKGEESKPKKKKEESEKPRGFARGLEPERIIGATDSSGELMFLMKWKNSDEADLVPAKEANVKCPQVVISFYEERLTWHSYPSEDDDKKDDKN
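Compound inhibition of the preformed complex between 50 nM HP1-beta and 50 nM biotinylated H3K9me3 peptide was read by AlphaScreen. Buffer was PBS pH 7.4 with 0.01% Tween-20. Incubations ran 30 min at room temperature, with 10 ug/mL donor/acceptor beads.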
JMJD2A Tudor: JMJD2A Tudor domain (human) inhibition; Potency, µM (series often up to 114 µM), inactives show at the top dose activity change, negative = inhibition, actives largely listed as inhibitors; AID 504339; O75164; actives 4.4% (n = 390,000); AlphaScreen JMJD2A-Tudor / H3K4me3 peptide binding; also: % is scaled to controls: 0 for no effect and ±100 for the full control effect; nearly all actives have a fitted effect of over 50% in size
PLK1 PBD inh: PLK1 (human) polo-box domain binding inhibition. Plk1 PBD binding of FITC phosphopeptide, fluorescence polarization. Potency, µM, for the others: max response, negative = inhibition, actives largely listed as inhibitors. actives 2.8% (n = 360,000). AID 720504; also: series mostly up to about 57 µM; % is scaled to controls: 0 for no effect and ±100 for the full control effect; nearly all actives have a fitted effect of over 65% in size
BAZ2B block: inhibitors of human BAZ2B bromodomain; Q9UIF8; AlphaScreen BAZ2B-H3K14Ac peptide displacement; Potency, µM (series often up to 114 µM), inactives show top-dose activity change, negative = inhibition, hits mostly inhibitors; actives 4.4% (n = 360,000); AID 504333; also: % is scaled to controls: 0 for no effect and ±100 for the full control effect; nearly all actives have a fitted effect of over 60% in size
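AlphaScreen displacement: compounds (up to 110uM) incubated 30 min at room temperature with a preformed 50 nM BAZ2B/50 nM biotinylated H3K14Ac peptide complex in PBS pH 7.4 with Tween-20. Donor and acceptor beads at 10 ug/mL final added, 20 min light-protected before reading.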
The depositor's hits bear a star; ? = inconclusive; nt = no result given; [ ] = another dose, or the depositor's remark. Most compounds without a hit are left out; they make up all but 12% or so of the library. Calls follow the shape of the dose curve; as a rule, active = well fitted curve in the direction sought with a large enough effect; inconclusive = small, poorly fitted or top-dose-only effect, or another doubt; inactive = no such curve, though single readings can be large; an effect the other way counts as inactive or inconclusive. Potency is read from the fitted curve at half-maximal effect.

SMILES	Sfp inh	G9a inh	HP1b binding inh	JMJD2A Tudor	PLK1 PBD inh	BAZ2B block
CCNc1nc(C(=O)O)nc(N2CCOCC2)n1	79µM*	4µM*	4%	0.79µM*	1%	8.9µM*
CCN1CCN(C(=O)c2cc(-c3ccco3)nc3ccccc23)CC1	nt	?	-3%	-35%	-21%	71µM*
Cc1ncoc1C(=O)N1CCc2c([nH]c3ccccc23)C1c1ccccc1F (centres undefined)	2%	40µM*	-13%	?	-6%	50µM*
COc1cccc(CNc2sc3c(c2C(=O)Nc2ccc(OC)cc2OC)CCC3)c1	nt	13µM*	?	?	nt	-18%
C=CCSc1nc2ccccc2n1C(=O)/C=C/c1cc(OC)c(OC)c(OC)c1	-15%	-9%	20%	-17%	-12%	-2%
FC(F)(F)c1cccc(N2CCN(CC3CC4C=CC3C4)CC2)c1 (centres undefined)	-25%	?	25%	-28%	-26%	?
COc1cccc(-c2nc(N3CCCCC3)c3ccccc3n2)c1O	nt	nt	?	35µM*	-7%	nt
COc1ccc(-n2c(SCC(=O)Nc3ccc(C(N)=O)cc3)nc3ccccc3c2=O)cc1OC	-14%	50µM*	-13%	-21%	-7%	-28%
Cc1cc2c(nc1C)CCCN2C[C@H](C)O/N=C\[C@@H](C)[C@H](OCc1ccccc1)C(C)C	5%	nt	nt	nt	nt	nt
CN1CCCN=C1/C=C/c1cccs1	0%	-4%[12.7 µM]	-5%	-10%	-4%	-1%
COc1cccc(C(=O)NCCS(=O)(=O)N2CCOCC2)c1	nt	22µM*	13%	-5%	-2%	-5%
COc1ccc(N2CCN(CC(O)COc3ccc(C)cc3C)CC2)cc1 (centres undefined)	-4%	40µM*	?	45µM*	-9%	40µM*
CS(=O)(=O)n1c2ccccc2c(=O)n1-c1ccccc1CCl	nt	nt	nt	nt	-13%	nt
CCCn1nc(C(=O)Nc2ccc3c(c2)OCCO3)c2ccccc2c1=O	nt	42%[12.7 µM]	4%	-17%	0%	-29%
O=[N+]([O-])c1ccccc1OCC(O)CN1CCN(CC(O)COc2ccccc2[N+](=O)[O-])CC1 (centres undefined)	12%	nt	18%	-12%	8%	5%
CCOC(=O)c1cnc2ccc(OCC)cc2c1NCCCN1CCOCC1	4%	?	15%	-6%	-4%	3%
Cc1nn(C)c2c1c(C(F)(F)F)cc(=O)n2C(C)C(=O)NCCC(C)C (centres undefined)	nt	-7%[59 µM]	10%	-16%	nt	-16%
COc1ccc(/C(C)=N/OCC(=O)Nc2nc3ccccc3s2)cc1OC	?	50µM*	-11%	-35%	-1%	?
CCOC(=O)C(NC(=O)N(C)C)(Nc1sc(C)c(CC)c1C#N)C(F)(F)F (centres undefined)	45µM*	8.9µM*	-9%	-28%	-28%	-3%
COc1ccc(Cc2nnc(N)s2)cc1OC	22µM*	7.9µM*	-20%	-16%	?	-1%
CCOC(=O)c1cccc(NC(=O)c2ccc3c(c2)nnn3C2CCCC2)c1	nt	-1%[59 µM]	15%	-21%	nt	0%
Cc1ccc(C)c(N2CCN(C(=O)c3ccc4c(c3)c(C)c(C)n4C)CC2)c1	-16%	32µM*	?	45µM*	-3%	35µM*
CCOC(=O)C1CCCN(C(=O)CSc2ccc(Br)cc2)C1 (centres undefined)	-1%	34%	-12%	14µM*	24µM*	15%
CC1CCCC/C1=N\NC(=S)Nc1cccnc1 (centres undefined)	20µM*	3.2µM*	?	?	-16%	?
C[n+]1cc[nH]c1SCC(=O)c1ccc(Cl)cc1	?	32µM*	13%	-17%	-27%	nt
SMILES	Sfp inh	G9a inh	HP1b binding inh	JMJD2A Tudor	PLK1 PBD inh	BAZ2B block
CCOC(=O)C1=C(CN(C)Cc2ccccc2)NC(=O)NC1c1ccc(OC(C)C)cc1 (centres undefined)	nt	-31%[59 µM]	-7%	?	nt	nt
O=C(O)CC1CCC(=C(Cl)Cl)C1 (centres undefined)	1%	45µM*	12%	-21%	-28%	?
COc1cccc(Cn2c(=O)n(-c3ccc(Br)cc3F)c(=O)c3sc4ccccc4c32)c1	nt	-4%[59 µM]	37%	2%	nt	-2%
COc1cccc(Cn2c(=O)cnc3cnc(OCc4ccccc4)nc32)c1	-2%	10%[0.501 µM]	nt	nt	nt	nt
CCc1c(O)cc(=O)n(-c2ccccc2)c1-c1ccccc1	-5%	?	-6%	-40%	-7%	56µM*
FC(F)(F)c1ccc(-c2n[nH]c(=S)o2)nc1	-1%	40µM*	66%	0%	-4%	-13%
CCc1ccc(NC(=O)CC2C(=O)N(c3ccc(OC)cc3)C(=O)N2Cc2ccc(OC)cc2)cc1 (centres undefined)	nt	-11%[59 µM]	27%	-9%	nt	-9%
C/C(Cc1ccccc1)=N\NC(=O)CNC(=O)c1ccccc1	4%	24%[59 µM]	34%	-7%	-9%	6%
CCOc1ccc(CCNC(=O)C2CCN(c3nnc(-n4cccc4)s3)CC2)cc1	-13%	24%	19%	-14%	-2%	25%
O=C(c1cccc(F)c1)N1CCCN(C(=O)c2cccc(F)c2)CC1	6%	10%[59 µM]	36%	4%	-1%	-12%
N#Cc1c(NC(=O)CSc2nc(-c3ccccc3)cc(C(F)(F)F)n2)sc2c1CCC2	5%	-16%[59 µM]	18%	-4%[57.1 µM]	?	-8%
Cc1sc2ncn(CC(=O)N3CCCC(C)C3)c(=O)c2c1S(=O)(=O)N1CCCCC1 (centres undefined)	24%	-4%	-15%	-17%	-13%	5%
Cc1ccc(CN2C(=O)c3ccccc3C2c2nnnn2-c2c(C)cccc2C)cc1 (centres undefined)	nt	nt	nt	nt	-12%	nt
CN(CC(=O)Nc1ccc(Cl)c(Cl)c1)C(=O)CN1C(=O)NC2(CCCC2)C1=O	nt	?	5%	-21%	-6%	9%
CO[C@@H]1COC(=O)CC=C[C@@H](C)[C@@H]2C=C[C@@H](O)[C@@H](COC(=O)C/C=C\[C@H]1C)O2	17%	nt	nt	nt	nt	nt
COCCNc1nc(-c2ccccc2Cl)nc2ccccc12	14%	16%[0.501 µM]	nt	nt	nt	nt
COc1ccc(-c2nc3ccccc3c(=O)n2Cc2ccc(CNC(=O)CO)cc2)cc1COc1ccc(NC(C)=O)cc1	nt	nt	nt	79µM*	nt	nt
COc1ccc(C(=O)N(Cc2cccs2)Cc2cccs2)c(O)c1	nt	nt	nt	-28%	nt	nt
C/C(N)=C(/C#N)C(=O)CSc1nnc(Nc2cccc(C)c2C)s1	15%	?	18%	-20%	-24%	?
Cc1n[nH]c(=O)nc1Nc1ccc(O)cc1	-4%	79µM*	11%	-13%	-12%	9%
COc1ccc(-c2nc(C#N)c(N3CCN(c4ccccc4)CC3)o2)cc1	-25%	8.9µM*	-24%	?	-3%	?
